Data on ten compounds can be found in PubChem BioAssay.

Each structure is given as a SMILES string. Inconclusive results are not listed. Active and inactive are the calls of the source.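 How the source made its calls, unless noted: active means RAM network inhibition above 8.4% in each of two replicates, 3 SD over the compound average; inconclusive means above 8.4% inhibition in only one replicate; inactive means 8.4% inhibition or less in each replicate.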

Assay [1] can be described thus: reducers of endogenous Her2 protein level, primary screen, SKBR3 breast tumor cells, AlphaScreen, ATP viability (AID 461;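 active means Her2 level under about 52% in both replicate screens, with viability over 70% of control, limit read from the data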;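 on Her2 level: lower value means less Her2 protein in the cells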;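 on viability: percent of carrier control wells set as 100% viability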). The conditions noted are these: 18-24 h, measured here: SKBR3 viability, ATP luminescence, at 10 µM.
For assay [2], the target named is Receptor tyrosine-protein kinase erbB-2 (Homo sapiens) (UniProt P04626). Described as above. To be noted: 18-24 h, at 10 µM, stronger effect = lower value.
Sequence of Receptor tyrosine-protein kinase erbB-2 (Homo sapiens) (P04626 whole entry, looked up): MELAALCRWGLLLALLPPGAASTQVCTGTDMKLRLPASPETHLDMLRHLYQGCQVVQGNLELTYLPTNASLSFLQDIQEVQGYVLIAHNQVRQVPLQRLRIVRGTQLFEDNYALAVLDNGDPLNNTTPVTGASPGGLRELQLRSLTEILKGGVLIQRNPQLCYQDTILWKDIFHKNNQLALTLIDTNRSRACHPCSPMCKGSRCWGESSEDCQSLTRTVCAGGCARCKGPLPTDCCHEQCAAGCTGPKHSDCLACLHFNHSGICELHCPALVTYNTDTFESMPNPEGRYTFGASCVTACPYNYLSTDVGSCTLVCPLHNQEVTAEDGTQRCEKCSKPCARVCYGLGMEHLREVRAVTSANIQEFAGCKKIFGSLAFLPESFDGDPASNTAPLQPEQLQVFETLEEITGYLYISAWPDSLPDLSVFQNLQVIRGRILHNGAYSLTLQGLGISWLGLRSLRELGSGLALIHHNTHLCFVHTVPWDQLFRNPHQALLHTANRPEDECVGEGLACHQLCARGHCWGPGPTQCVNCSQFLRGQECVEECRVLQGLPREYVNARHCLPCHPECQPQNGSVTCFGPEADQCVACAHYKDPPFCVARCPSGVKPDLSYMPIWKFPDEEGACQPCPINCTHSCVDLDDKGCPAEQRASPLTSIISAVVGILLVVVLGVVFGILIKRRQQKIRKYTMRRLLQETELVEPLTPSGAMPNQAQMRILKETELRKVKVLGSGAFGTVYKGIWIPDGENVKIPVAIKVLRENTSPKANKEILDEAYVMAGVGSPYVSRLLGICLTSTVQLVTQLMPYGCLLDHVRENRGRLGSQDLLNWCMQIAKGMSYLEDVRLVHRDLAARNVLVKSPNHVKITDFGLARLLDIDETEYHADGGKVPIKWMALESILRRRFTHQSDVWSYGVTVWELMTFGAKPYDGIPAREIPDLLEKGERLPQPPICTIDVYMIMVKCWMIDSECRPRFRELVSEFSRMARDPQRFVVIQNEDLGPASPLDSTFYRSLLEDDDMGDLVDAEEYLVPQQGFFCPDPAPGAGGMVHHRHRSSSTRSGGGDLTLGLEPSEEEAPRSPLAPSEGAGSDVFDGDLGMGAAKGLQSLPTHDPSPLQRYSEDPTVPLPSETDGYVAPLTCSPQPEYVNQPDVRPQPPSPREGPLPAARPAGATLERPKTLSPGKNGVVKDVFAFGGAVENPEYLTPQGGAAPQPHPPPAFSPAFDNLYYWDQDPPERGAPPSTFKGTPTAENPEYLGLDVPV
The nature of assay [3]: SK-BR-3 cell growth inhibitors, pilot screen, 24 h, human (AID 572;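 active means viability at or below 10% of carrier control in both of two separate runs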;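 further: compound exposure lasted between 18 and 24 h rather than exactly 24 h; 100% = carrier-treated control wells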). The conditions noted are these: SK-BR-3 viability, CellTiter-Glo luminescence, at 10 µM, stronger effect = lower value.
The nature of assay [4]: HUVEC growth inhibition – cell-based, human, primary screen (AID 575;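 active means viability at or below 30% in both replicate assays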;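 further: 100% = median of untreated cell wells with 0.1% DMSO on each plate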). The conditions noted are these: HUVEC proliferation, CellTiter-Glo luminescence, 72 h; at 10 µM; stronger effect = lower value.
Assay [5] is described as follows: growth inhibitors of H69AR lung tumor, primary screen, human, duplicate replicates (AID 580;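 active means viability at or under a set limit in both replicates, limit being median viability minus 3 SD, cut at about 48% in these data, passing the limit was not always enough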;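 further: 100% = mean luminescence of untreated wells and 0% = no signal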). To be noted: H69AR lung tumor cells viability, ATP luminescence, 72 h; at 10 µM; stronger effect = lower value.
A short description of assay [6]: reversal of MRP1-mediated doxorubicin resistance, pilot screen, H69AR cells, doxorubicin co-treatment (AID 601;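 active means viability loss from added drug above about 55%, and viability with drug at most 40%, in both replicates, limit read from the data, passing the limit was not always enough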). To be noted: CellTiter-Glo, 72 h, at 10 µM; for differential viability (reversal): stronger effect = higher value.
Assay [7] in a line: 384-well plate pilot, post-Golgi transport modulator project, inhibition of yeast transport mutant growth (AID 636; in the data active means inhibition above about 31%). To be noted: absorbance 615 nm, about 18 h, stronger effect = higher value.
A short description of assay [8]: growth suppression of yeast trafficking mutant, preliminary HTS, modulators of trafficking downstream of Golgi apparatus project, 1536-format plate, OD 615 nm (AID 637; in the data active means inhibition above about 30%). To be noted: yeast transport mutant growth, absorbance 615 nm, 18 h; stronger effect = higher value.
The nature of assay [9]: OD615 S. cerevisiae growth inhibition, permissive medium, pilot counter-assay, permissive growth control for S. cerevisiae lifespan shortening project (AID 705;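 active means growth inhibition above 25% in both replicates, a cutoff set 3 SD above the mean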). The conditions noted are these: OD615, 24 h, at 10 µM, stronger effect = higher value.
The nature of assay [10]: Restrictive medium S. cerevisiae growth inhibition, OD615, pilot screen of yeast lifespan reduction project, restrictive growth control (AID 706;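 active means growth inhibition above a set limit, 3 SD over mean compound inhibition, in both replicates, cut at about 43% in these data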;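 further: modified DeaD lifespan yeast strain shifted to restrictive glucose medium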). The conditions noted are these: OD615, 48 h, at 10 µM, stronger effect = higher value.
Assay [11] in a line: viability gain of MRP-1-high H69AR cells under doxorubicin, pilot screen, MRP-1 activator project, CellTiter-Glo, duplicate (AID 807;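 active means viability increase at or above a cutoff of the median across tested compounds plus 3 SD, cut at about 8.5% in these data, passing the limit was not always enough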;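 further: compound pretreatment 18-22 h then 72 h combined with doxorubicin; 0% = doxorubicin alone and 100% = vehicle without doxorubicin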). To be noted: H69AR viability with doxorubicin, CellTiter-Glo luminescence; at 10 µM; stronger effect = higher value.
Assay [12] is described as follows: growth suppression of beta-catenin knockout HCT116, pilot screen, human colon tumor cells (AID 823;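 active means cell viability at or below a set limit in both duplicate runs, the limit being the all-compound median minus 4 SD, cut at about 23% in these data, passing the limit was not always enough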;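 further: 0% = wells killed by 20 µM Hyamine and 100% = untreated DMSO cell wells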). The conditions noted are these: CellTiter-Glo, 60 h, at 10 µM, stronger effect = lower value.
The nature of assay [13]: growth suppression of PTEN-deleted HCT116, pilot screen, cell-based, HCT116 clonal line, CellTiter-Glo (AID 824;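 active means viability at or below 27.92% in each of two runs, the all-compound median minus 4 SD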;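 further: 0% = 20 µM Hyamine control and 100% = vehicle cell control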). To be noted: 60 h, at 10 µM, stronger effect = lower value.
Assay [14] can be described thus: inhibitors of the yeast RAM network, pilot screen, dse1pr::URA3 reporter, 5-FOA selection (AID 869;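 active means inhibition over a set limit, the all-compound mean plus 3 SD, in both replicate runs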;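 further: 0% = DMSO wells with no growth and 100% = 10 µM 1-NA-PP1 with full growth; RAM network block rescues cells from 5-FOA so hits raise OD615 growth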). To be noted: S. cerevisiae dse1pr::URA3 5-FOA growth, OD615, 2 d; at 10 µM; stronger effect = higher value; strain carries analog-sensitive mutant Cbk1 kinase.
A short description of assay [15]: RAM signaling pathway blockade in yeast – S. cerevisiae, Pdr1DBD-CYC8 efflux-inhibited sensitized strain, primary screen (AID 1298).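 Further: 0% = DMSO untreated cells without growth and 100% = 10 µM 1-NA-PP1 full growth; higher means more yeast growth rescued from 5-FOA killing.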 The conditions noted are these: S. cerevisiae cbk1-as DSE1-URA3 strain, 5-FOA growth OD615, 2 d; at 50 µM; stronger effect = higher value.
The mark [16] stands for this setting: H69AR cells + 2 uM doxorubicin, measured here: viability with 2 uM doxorubicin, stronger effect = lower value.
Setting [17] is: H69AR cells, compound alone cytotoxicity.

For the compound `CCOC(=O)N1CCN(C(c2ccc(Cl)cc2)c2sc3nc(C)nn3c2O)CC1` (stereo not given), the viability in [1] is 94%; in [3], 94% (inactive); in [4] it was 87.7% (inactive); in assay [5] it was 94.7% (inactive); in assay [6] (setting [16]) it was 103%; in [6] (setting [17]), 94.7%. For the same compound, the viability in assay [12] is 98.4% (inactive); in assay [13] it was 106% (inactive). Further, the Her2 level in assay [2] was 89% (inactive). The differential viability (reversal) in assay [6] (H69AR cells + 2 uM doxorubicin) is -8.7% (inactive). Moreover, the inhibition in [7] is -4.67% (inactive); in assay [8] it was 0.33% (inactive); in assay [14] it was 0.72% (inactive). Further, the growth inhibition in assay [9] was 1.38% (inactive); in assay [10], 1.06% (inactive). The viability increase in assay [11] is 0.03% (inactive). The RAM network inhibition in assay [15] is 6.22% (inactive).

In the case of `COc1c(S(=O)(=O)n2nc(C)cc2C)ccc(Cl)c1Cl`, the viability in [1] was 98%; in assay [3] it was 98% (inactive); in assay [4] it was 101% (inactive); in assay [5], 98% (inactive); in assay [6] (setting [16]) it was 99%; in assay [6] (setting [17]) it was 98%. Besides, the viability in [12] is 95.8% (inactive); in assay [13], 86.2% (inactive). Besides, in assay [2], the Her2 level was 101% (inactive). Also, in assay [6] (H69AR cells + 2 uM doxorubicin), the differential viability (reversal) is -1.02% (inactive). For the same compound, the inhibition in [7] was -2.76% (inactive); in assay [8], 2.33% (inactive); in [14] it was 1.5% (inactive). Moreover, the growth inhibition in assay [9] was -5.31% (inactive); in assay [10] it was 8.94% (inactive). Also, the viability increase in assay [11] is 1.75% (inactive). In addition, the RAM network inhibition in assay [15] was 2.6% (inactive).

Turning to `CCCCC(=O)NCCc1cc2c(C)ccc(C)c2[nH]c1=O`, the viability was 101% in [1]; 101% (inactive) in assay [3]; 119% (inactive) in assay [4]; 85.1% (inactive) in assay [5]; 83.4% in [6] (setting [16]); 85.1% in assay [6] (setting [17]). Also, the values for the viability in assay [12] and in [13] were 109% (inactive) and 106% (inactive), respectively. Besides, the Her2 level in [2] is 95% (inactive). Further, the differential viability (reversal) in [6] (H69AR cells + 2 uM doxorubicin) was 1.76% (inactive). Also, the inhibition in assay [7] was -5.07% (inactive); in [8], 1.67% (inactive); in [14], 1.61% (inactive). In addition, the results for the growth inhibition in assay [9] and in assay [10] were -2.27% (inactive) and -13.3% (inactive), respectively. Further, in [11], the viability increase is 0.28% (inactive). For the same compound, the RAM network inhibition in assay [15] was 0.32% (inactive).

Consider `Cc1ccc(-n2c3c(cc(C(=O)NCCCN4CCOCC4)c2=O)C(=O)CC(C)(C)C3)cc1`, for which the viability in assay [1] is 109%; in assay [3], 109% (inactive); in assay [4], 87% (inactive); in assay [5] it was 85% (inactive); in assay [6] (setting [16]), 97.9%; in assay [6] (setting [17]), 85%. The viability in assay [12] was 101% (inactive); in assay [13], 104% (inactive). In addition, in assay [2], the Her2 level is 110% (inactive). Further, the differential viability (reversal) in [6] (H69AR cells + 2 uM doxorubicin) was -13% (inactive). In addition, the inhibition is 0.53% (inactive) in [7], -3.67% (inactive) in [8] and -0.26% (inactive) in assay [14]. For the same compound, the growth inhibition in assay [9] is -4.99% (inactive); in assay [10], -4.07% (inactive). In addition, in [11], the viability increase is -1.54% (inactive). The RAM network inhibition in assay [15] is 3.35% (inactive).

`CCN(CC)C(=O)Cn1ncc2c1-c1ccccc1OC2`: the viability in [1] is 84.5%; in [3], 84.5% (inactive); in [4] it was 98.3% (inactive); in assay [5], 100% (inactive); in assay [6] (setting [16]), 84.7%; in assay [6] (setting [17]) it was 100%. The viability in assay [12] was 105% (inactive); in [13], 100% (inactive). Further, in [2], the Her2 level was 112% (inactive). The differential viability (reversal) in assay [6] (H69AR cells + 2 uM doxorubicin) is 15.7% (inactive). The inhibition is -0.64% (inactive) in [7], 1.33% (inactive) in assay [8] and 2.26% (inactive) in assay [14]. In addition, the growth inhibition in assay [9] is -13.3% (inactive); in assay [10], -11.6% (inactive). In addition, in assay [11], the viability increase was 0.84% (inactive). Besides, the RAM network inhibition in assay [15] was -2.31% (inactive).

On to `CCN1CCCC1CNC(=O)c1cc2c(=O)n(C)c3ccccc3c2n1C` (stereo not given), for which the viability was 87% in [1]; 87% (inactive) in assay [3]; 74.7% (inactive) in [4]; 87.8% (inactive) in [5]; 80.8% in assay [6] (setting [16]); 87.8% in assay [6] (setting [17]). Also, the viability in assay [12] was 67.5% (inactive); in assay [13], 66.2% (inactive). Moreover, the Her2 level in assay [2] is 86.5% (inactive). Moreover, the differential viability (reversal) in assay [6] (H69AR cells + 2 uM doxorubicin) is 7.05% (inactive). The inhibition in [7] is -0.4% (inactive); in [8], 15.9% (inactive); in [14], 1.1% (inactive). Besides, the growth inhibition is -1.93% (inactive) in assay [9] and -3.33% (inactive) in assay [10]. For the same compound, in assay [11], the viability increase was -5.23% (inactive). The RAM network inhibition in assay [15] was 2% (inactive).

As for `O=C(NCc1ccc2c(c1)OCO2)C1CCCN(S(=O)(=O)c2cccc3cccnc23)C1` (stereo not given), the viability in assay [1] is 95.5%; in assay [3], 95.5% (inactive); in assay [4] it was 70% (inactive); in assay [5] it was 83.3% (inactive); in assay [6] (setting [16]) it was 78.1%; in assay [6] (setting [17]), 83.3%. The viability was 84.9% (inactive) in assay [12] and 80.7% (inactive) in assay [13]. For the same compound, in assay [2], the Her2 level was 85% (inactive). The differential viability (reversal) in assay [6] (H69AR cells + 2 uM doxorubicin) is 5.17% (inactive). Besides, the inhibition in assay [7] was -4.93% (inactive); in assay [8], 4% (inactive); in assay [14], 0.32% (inactive). The figures for the growth inhibition in [9] and in [10] were -10.4% (inactive) and -10.5% (inactive), respectively. Also, in assay [11], the viability increase was -2.13% (inactive). Moreover, in [15], the RAM network inhibition was 5.25% (inactive).

`CC1(C)NC(=O)N(CC(O)COc2cccc(F)c2)C1=O` (stereo not given): the viability in assay [1] was 97%; in assay [3], 97% (inactive); in assay [4], 110% (inactive); in assay [5] it was 101% (inactive); in [6] (setting [16]), 99.8%; in [6] (setting [17]), 101%. The viability in assay [12] is 99.9% (inactive); in assay [13], 97.9% (inactive). For the same compound, the Her2 level in assay [2] is 112% (inactive). For the same compound, the differential viability (reversal) in assay [6] (H69AR cells + 2 uM doxorubicin) is 1.67% (inactive). Besides, the results for the inhibition in assay [7], in assay [8] and in assay [14] were 3.73% (inactive), -1% (inactive) and 1.2% (inactive), respectively. Moreover, the growth inhibition is -3.19% (inactive) in assay [9] and -1.89% (inactive) in assay [10]. The viability increase in [11] is -0.02% (inactive). The RAM network inhibition in [15] was 1.81% (inactive).

Consider `Cc1ccc(OCC(O)CN2C(=O)NC(C)(C)C2=O)cc1C` (stereo not given), for which the viability in assay [1] is 105%; in assay [3], 105% (inactive); in assay [4], 88% (inactive); in assay [5], 102% (inactive); in assay [6] (setting [16]), 86.4%; in assay [6] (setting [17]), 102%. Also, the viability is 105% (inactive) in assay [12] and 94% (inactive) in assay [13]. Also, the Her2 level in [2] was 94.5% (inactive). In addition, the differential viability (reversal) in assay [6] (H69AR cells + 2 uM doxorubicin) was 15.8% (inactive). For the same compound, the inhibition was -5.73% (inactive) in assay [7], 5.08% (inactive) in assay [8] and 0.65% (inactive) in assay [14]. Also, the growth inhibition in [9] is -11.3% (inactive); in [10] it was -19.3% (inactive). Further, the viability increase in assay [11] is -0.62% (inactive). Also, in [15], the RAM network inhibition is 4.18% (inactive).

On to `c1ccc(-c2cn3cccnc3n2)cc1`, for which the viability was 118% in assay [1]; 118% (inactive) in assay [3]; 106% (inactive) in [4]; 101% (inactive) in [5]; 90.4% in [6] (setting [16]); 101% in [6] (setting [17]). Besides, the results for the viability in [12] and in assay [13] were 110% (inactive) and 100% (inactive), respectively. Further, the Her2 level in [2] was 88.5% (inactive). The differential viability (reversal) in assay [6] (H69AR cells + 2 uM doxorubicin) is 10.5% (inactive). Further, the inhibition in [7] was -6.45% (inactive); in assay [8], -0.73% (inactive); in [14] it was 3.13% (inactive). The figures for the growth inhibition in assay [9] and in [10] were -10.6% (inactive) and -27% (inactive), respectively. For the same compound, in [11], the viability increase is 0.59% (inactive). In addition, the RAM network inhibition in assay [15] was 1.13% (inactive).
